# Experimental data reported in PubChem BioAssay AID2716 (Broad Institute, 2010).
# The campaign covered roughly 320,000 compounds. About 3,300 (1%) were called active. What follows is part of a selection rich in actives, with near analogues and random picks from the rest. A number with no mark means an inactive call.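 Rule for the calls: active = every valid replicate shows activation above 250% relative to neutral control wells; inactive = the rest, any valid replicate at or below 250%.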
# Test: yeast Mot1-301 growth rescue at high temperature, primary screen, SUMOylation pathway inhibitor project, S. cerevisiae, ATP luminescence, 38.5C (AID 2716);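 note: OY570 slx delta 5 strain wells were the positive control but not used for scaling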
# Conditions: S. cerevisiae Mot1-301 growth rescue, at 18.8 µM, stronger effect = higher value, percent above DMSO median, 100 means doubled
row,SMILES,growth rescue
1,CCCCN(C1CCS(=O)(=O)C1)S(=O)(=O)c1ccc(C(C)C)cc1 (centres undefined),1.38%
2,CC(C)N(C(=O)CSc1nc(COc2ccccc2)nc2ccccc12)C(C)C,-2%
3,Cc1ccc(S(=O)(=O)CC(=O)Nc2c(C)n(C)n(-c3ccccc3)c2=O)cc1,-28%
4,Cc1cccc(NC(=O)c2ccc3c(=O)n(CC4CCCO4)c(=S)[nH]c3c2)c1 (centres undefined),-20.5%
5,Cn1c(NC(=O)c2ccccc2)nc2ccccc21,4%
6,Cc1ccccc1NC(=O)C(C)OC(=O)CCC(=O)N(CC(C)C)c1c(N)n(CC(C)C)c(=O)[nH]c1=O (centres undefined),-16.2%
7,O=C(COC(=O)c1ccccc1C(=O)c1ccccc1)c1ccco1,524% (active)
8,Cc1cc(NC(=O)CSCC(=O)NC(C)c2ccccc2)no1 (centres undefined),4.77%
9,CSCCC(NC(=O)c1ccccc1)C(=O)N1CCCCCCC1 (centres undefined),-4.42%
10,COc1ccc(CNC(=O)COC(=O)c2ccc(C)c(S(=O)(=O)N3CCOCC3)c2)cc1OC,-6.82%
11,CC1CCCCN1CCCNc1ccc(C(CC(N)=O)NC(=O)c2ccccc2)cc1[N+](=O)[O-] (centres undefined),-18.3%
12,Cc1cc(C)cc(OCC(=O)NC(C)c2ccccc2)c1 (centres undefined),14.1%
13,COc1ccc(C(C)=O)cc1CN1C(=O)NC2(CCCCC2C)C1=O (centres undefined),115%
14,Cc1ccc(O)c(CNc2nc3ccccc3n2C)c1,913% (active)
15,O=C1C2N=NN(CC(=O)N3N=C(c4cccc5ccccc45)CC3c3ccccc3)C2C(=O)N1c1ccccc1 (centres undefined),-6.23%
16,CC(C)C(NC(=O)c1ccc(Cl)cc1)C(=O)O (centres undefined),5.56%
17,CCN(CC)c1ccc(C(=O)OCC(=O)c2ccco2)cc1,-12.1%
18,COc1ccc(S(=O)(=O)N2CCOC2CNC(=O)C(=O)NCc2ccncc2)cc1OC (centres undefined),-3.43%
19,O=C(OC1CCCCC1=O)c1cccc(S(=O)(=O)NCc2ccccc2)c1 (centres undefined),12.9%
20,CCc1cc(C(=O)Nc2nnc(C3CC3)s2)sc1C,-5.84%
21,COc1cccc(OC)c1C(=O)Nc1ccc2c(c1)n(C)c(=O)n2C,676% (active)
22,Cn1c(N)c(C(=O)COC(=O)c2ccccc2NCc2ccco2)c(=O)n(C)c1=O,72.4%

row,SMILES,growth rescue
1,COc1ccc(CCC(=O)c2ccc(OC)cc2)cc1,34.5%
2,Cc1cccc(-[n+]2c(-c3cccc(Br)c3)[nH]c3nc4ccccc4nc32)c1,655% (active)
3,CC1(C)SC2C(NC(=O)COc3ccccc3)C(=O)N2C1C(=O)O (centres undefined),3.56%
4,Cc1ccc(S(=O)(=O)N(C)C)cc1NC(=O)COC(=O)c1c(C)noc1C,358% (active)
5,COC(=O)c1ccc(OC(=O)c2nn(C)cc2Cl)c(OC)c1,-16.8%
6,O=C(O)c1c(NC(=O)N2CCCC2)sc2c1CCCC2,2.52%
7,COC(=O)c1ccc(CSc2ccc3nnc(-c4ccccc4)n3n2)o1,-8.47%
8,COc1ccc(/C=C(/CC(=O)Nc2ccc(C)cc2)c2nc3ccccc3s2)cc1,7.28%
9,O=[N+]([O-])/C=C/c1ccc2c(ccn2Cc2ccccc2)c1,436% (active)
10,COC(=O)C1(S(=O)(=O)C2(C(=O)OC)CCCC2)CCCC1,-10%
11,COc1cc(C(=O)OCC(=O)NC(C)CCc2ccccc2)cc(OC)c1OC (centres undefined),788% (active)
12,CCOC(=O)c1cc(-c2ccccc2C)n(Cc2cc(C)no2)n1,-17.1%
13,CCN1CCCC1CNC(=O)c1cc2c(=O)n(C)c3ccccc3c2n1C (centres undefined),-15.2%
14,Cc1ccc(NC(=O)N2CCC(O)(c3cccnc3)CC2)cc1,356% (active)
15,Cc1ccc(OC(=O)c2c(C)nn(-c3ccccc3)c2C)cc1,-15.1%
16,COc1ccc(N2CCN(C3CC(=O)N(c4ccc5c(c4)OCCO5)C3=O)CC2)cc1 (centres undefined),21.5%
17,O=C(COc1ccc2c3c(c(=O)oc2c1)CCCC3)NCC(O)c1ccccc1 (centres undefined),1.8%
18,Cc1ccc(Nc2nc(CSc3nnnn3-c3ccccc3)cc(=O)[nH]2)cc1,3.22%
19,O=C(O)c1cnn2c(C(F)(F)F)cc(-c3ccccc3)nc12,310% (active)
20,Cc1ccc(CC2CC(=O)N(c3cc(C)ccc3C)C2=O)cc1 (centres undefined),-12%
21,Cc1nnc(SCc2cc(=O)[nH]c(N3CCN(Cc4ccccc4)CC3)n2)s1,18.3%
22,COc1ccc(N(CC(=O)Nc2cccc3ccccc23)S(C)(=O)=O)c(OC)c1,9.81%

row,SMILES,growth rescue
1,CCCCn1c(N)c(N(CC(C)C)C(=O)c2cccc(S(=O)(=O)N3CCN(C(C)=O)CC3)c2)c(=O)[nH]c1=O,-9.04%
2,O=C(CNS(=O)(=O)c1ccccc1)NCC(=O)OCc1ccccc1F,-4.19%
3,Cc1onc(-c2ccccc2Cl)c1C(=O)OCC(=O)c1ccccc1,-4.82%
4,COc1cc(OC)cc(C(=O)NCC(=O)OCC(=O)NC(C)CCc2ccccc2)c1 (centres undefined),-11.2%
5,COc1ccc(CCN2C(=O)N(c3ccc(OC)cc3)C(=O)C2CC(=O)Nc2ccc(OC)cc2)cc1 (centres undefined),-12.2%
6,COC(=O)C1[C@H]2SC(C)(C)C(C(=O)OC)N2C(=O)N1Cc1nc2ccccc2s1 (some centres undefined),-13.8%
7,CCc1cc(=O)oc2cc(C)cc(OCC(=O)N3CCC[C@@H]3C(=O)O)c12,694% (active)
8,O=C(NCCCN1CCOCC1)c1cn(-c2ccccc2)nc1-c1ccc(F)cc1,-27.9%
9,COC(=O)c1c(-c2cccs2)csc1NC(=O)CSc1ncnc2sc(C)c(C)c12,-4.24%
10,CCN(CC)CCNCc1ccc(OCc2ccc(Cl)nc2)c(OC)c1,-8.12%
11,Cc1cc(NC(=O)CSc2ncc(C(F)(F)F)cc2Cl)no1,6.57%
12,COc1ccccc1N1CCN(/N=C/c2ccc(O)cc2O)CC1,115%
13,O=C(c1ccc(F)cc1)n1c(=S)nc2ccccn21,-34.1%
14,COc1ccc(Cl)cc1N(CC(=O)N1CCCCC1)S(C)(=O)=O,316%
15,CC1CN(C(=S)Nc2cccc(F)c2)CC(C)O1 (centres undefined),-11.7%
16,CCc1ccc(C(=O)COC(=O)c2ccco2)cc1,2.04%
17,CSc1nc2ccc(NC(=O)c3c(F)cccc3F)cc2s1,423% (active)
18,CCOC(=O)C1CCN(C(=O)c2cccc(S(=O)(=O)N(CC)c3ccccc3)c2)CC1,-7.37%
19,COC(=O)c1cc(NC(=O)CC2C(=O)NCCN2C(=O)c2ccc(F)cc2)cc(C(=O)OC)c1 (centres undefined),8.77%
20,CCc1nc2ccccc2c(C(=O)OC2CCCCC2=O)c1C (centres undefined),377% (active)
21,COc1ccc(N2CC(C(=O)NCCS(=O)(=O)N3CCN(c4ccccc4)CC3)CC2=O)cc1 (centres undefined),3.93%
22,COCCNC(=O)C(c1ccc(O)cc1)N(C(=O)CCC(=O)Nc1nccs1)c1ccc(C)cc1 (centres undefined),-11.3%

row,SMILES,growth rescue
1,O=c1c2c(ncn1Cc1ccccc1)nc1n2CCC1,490% (active)
2,CN(C)CCCN(Cc1cc2cc3c(cc2[nH]c1=O)OCCO3)C(=O)NC1CCCCC1,4.3%
3,CC(=O)Nc1ccc(/C(C)=N/NC(=O)CN(c2ccccc2Br)S(C)(=O)=O)cc1,-7.93%
4,CCCCNC(=O)c1ccccc1NC(=O)c1ccccc1N(C)S(C)(=O)=O,-4.15%
5,CCS(=O)(=O)N1CCCC(C(=O)NCCCN(C)Cc2ccccc2)C1 (centres undefined),2.83%
6,Cc1cc(C(=O)NNC(=O)c2ccccc2O)c(C)o1,-0.00731%
7,Cc1ccc(-c2cn3cc(C)ccc3n2)cc1,297% (active)
8,CCN(CC)c1ccc(NC(=O)C2CCC(CNc3c(N4CCCC4)c(=O)c3=O)CC2)c(C)c1 (centres undefined),6.64%
9,O=C(O)Cn1c(Cc2ccccc2)nc2ccccc21,-4.16%
10,Cc1cc(C)c(OCC(=O)N/N=C/c2ccco2)c(C)c1,568% (active)
11,S=C(c1ccc(-c2ccccc2)o1)N1CCCCC1,32.2%
12,COc1cc(NC(=O)C2=CC(c3ccc(C)cc3)=NS(=O)(=O)N2C)cc(OC)c1OC,18.9%
13,O=S(=O)(NCCc1ccc(F)cc1)c1cccc2cccnc12,-5.12%
14,COC(=O)c1cc2nc(-c3ccccc3)cc(C(F)(F)F)n2n1,295% (active)
15,COc1cc(OC)cc(C(=O)NCCCn2ccnc2)c1,0.871%
16,CCOC(=O)CCc1c(C)c(C#N)c2[nH]c3ccccc3n2c1=O,-0.685%
17,Cc1ccc(CSCC(=O)N(C)CC(=O)Nc2cccc(F)c2)cc1,-8.64%
18,COc1ccc(Cl)cc1NC(=O)CNc1ccccc1F,0.922%
19,CCOc1ccc(S(=O)(=O)NCCC(=O)N2CCCCCCC2)cc1,10%
20,CCOC(=O)c1c(C)nn(-c2ncccc2NC(=O)CCC(=O)O)c1C,-17.7%
21,COC(=O)c1cc2n(n1)CCCNC2=O,0.35%
22,CCOc1ccc(-c2cn(S(=O)(=O)c3cccc4nsnc34)nc2N)cc1,8.29%

row,SMILES,growth rescue
1,COc1cc(CO)ccc1OCC(=O)Nc1cccc2ccccc12,314% (active)
2,COC(=O)Cn1c(O)c(N=NC(=O)OC)c2ccccc21,-22.3%
3,CC(Oc1ccccc1[N+](=O)[O-])C(=O)N/N=C/c1ccoc1 (centres undefined),547% (active)
4,CCOC(=O)[C@@H]1[C@H]2COc3ccc(Br)cc3[C@H]2N2C(=O)N(c3ccc(C)cc3)C(=O)[C@@]12C,5.35%
5,Cc1cccn2c(=O)c3cc(C(=O)NCC4CCCO4)c(=N)n(Cc4ccc(F)cc4)c3nc12 (centres undefined),-5.43%
6,CC1CCN(S(=O)(=O)c2ccc3ncn(CC(=O)N(C)C4CCCCC4)c(=O)c3c2)CC1,-3.24%
7,CCCCC(=O)N/N=C(\C)CC(=O)Nc1cc(Cl)ccc1OC,1520% (active)
8,Cc1cccc(N(C)C(=O)c2cc3c(=O)[nH]c4ccc(C)cc4c3s2)c1,675% (active)
9,CN(C)c1nc(=Nc2cccc(Cl)c2)ss1,331% (active)
10,COc1cccc(/C=N/NC(=O)C(=O)N2CCCC2)c1,11%
11,COc1ccccc1CNC(=O)COC(=O)CNS(=O)(=O)c1ccc(NC(C)=O)cc1,-0.994%
12,COc1cc(OC)cc(C(=O)Nc2nnc(SCC(=O)NCC3CCCO3)s2)c1 (centres undefined),-5.99%
13,CC(C)(C)c1ccc(C(=O)NNC(=O)Cc2ccccc2)cc1,10.6%
14,CCCN=C1NC(=O)C(CC(=O)NCCc2ccc(OC)c(OC)c2)S1 (centres undefined),536% (active)
15,COc1ccc(NC(=O)CSc2ccc(-c3ccco3)nn2)c(OC)c1,-3.7%
16,Cc1ccc(C)c(S(=O)(=O)N2CCN(c3ncnc4sccc34)CC2)c1,-2.33%
17,CC(=O)N(c1ccc2oc(=O)sc2c1)S(=O)(=O)c1ccc(C)cc1,1.25%
18,O=C(Nc1ccc(S(=O)(=O)Nc2ncccn2)cc1)C12CC3CC(CC(C3)C1)C2,35.6%
19,O=C(CSc1nc2[nH]c(=O)[nH]c(=O)c2s1)Nc1cccc(F)c1,-17.9%
20,CN1C(=O)CC(c2ccccc2)C1=O (centres undefined),8.06%
21,CCC(C(=O)NC1CCCCC1)N(C(=O)c1snc(C(N)=O)c1N)c1ccc(OC)cc1OC (centres undefined),-10.5%
